From PubChem BioAssay (EPA / NIEHS)
Records with an inconclusive call do not appear. Activity calls are given as the source filed them. The calls were made as follows: active = hit-call score of the fitted dose curve at least 0.9, where 1 is the maximum; inconclusive = response in the unintended direction; inactive = score below 0.9.

Each compound was assayed against human RAR-related Orphan Receptor gamma (RORg), RORC (gene 6097) (UniProt P51449) (assay: ATG_RORg_TRANS: Attagene TRANS-FACTORIAL HepG2 Assay for human RAR-related Orphan Receptor gamma (RORg) (AID 2283011)).
human RAR-related Orphan Receptor gamma (RORg), RORC (gene 6097), sequence (P51449 whole entry, looked up): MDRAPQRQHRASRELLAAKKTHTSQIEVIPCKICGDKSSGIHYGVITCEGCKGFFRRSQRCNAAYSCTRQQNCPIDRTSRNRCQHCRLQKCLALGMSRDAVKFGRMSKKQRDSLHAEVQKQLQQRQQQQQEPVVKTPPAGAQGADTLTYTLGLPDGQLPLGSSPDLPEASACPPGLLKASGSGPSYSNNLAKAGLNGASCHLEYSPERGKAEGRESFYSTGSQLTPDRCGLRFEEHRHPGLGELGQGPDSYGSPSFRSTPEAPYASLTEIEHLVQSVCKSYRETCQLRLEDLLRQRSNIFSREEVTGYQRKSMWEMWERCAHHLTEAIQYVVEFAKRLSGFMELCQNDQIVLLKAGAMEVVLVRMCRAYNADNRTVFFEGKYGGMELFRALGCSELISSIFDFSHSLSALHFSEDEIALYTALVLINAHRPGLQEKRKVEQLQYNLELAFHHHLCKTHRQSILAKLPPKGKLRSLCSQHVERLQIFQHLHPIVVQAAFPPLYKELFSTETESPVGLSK
Experimental: ATG_TRANS is a cell-based, multiplexed-readout assay that uses HepG2, a human liver cell line, with measurements taken at 24 hours after chemical dosing in a 24-well plate.ATG_RORg_TRANS is one of 30 assay component(s) measured or calculated from the ATG_TRANS assay. It is designed to make measurements of mRNA induction, a form of inducible reporter, as detected with fluorescence intensity signals by Reverse transcription polymerase chain reaction (RT-PCR) and Capillary electrophoresis technology.Data from the assay component ATG_RORg_TRANS was analyzed into 1 assay endpoint. This assay endpoint, ATG_RORg_TRANS, was analyzed in the positive analysis fitting direction relative to DMSO as the negative control and baseline of activity. Using a type of inducible reporter, measures of mRNA for gain-of-signal activity can be used to understand the reporter gene at the transcription factor-level as they relate to the gene RORC. Furthermore, this assay endpoint can be referred to as a primary readout, because this assay has produced multiple assay endpoints where this one serves a reporter gene function. To generalize the intended target to other relatable targets, this assay endpoint is annotated to the nuclear receptor intended target family, where the subfamily is orphan.
Human liver HepG2 cells are transiently transfected with multiple reporter transcription units (MRTUs) in 6-well plates using FuGene 6 reagent (Roche; 3 ml FuGene/1 mg DNA). The MRTU constructs are regulated by a cis-regulating element (promoter). […] A major difference between the CIS and TRANS system is that in CIS activities of endogenous TFs are measured, whereas the TRANS assay evaluates changes in activities of exogenous, chimeric NR-Gal4 proteins. […] At the end of 24 hour incubation, total RNA was isolated using TriZol reagent (Invitrogen). The isolated RNA is then reverse-transcribed using oligo(dT) primer and Mo-MLV reverse transcriptase (Invitrogen) with DNAse I (Ambion) treatment for 30 min. The one-tenth of the produced cDNA was amplified by PCR using Taq DNA polymerase (Invitrogen) and two reporter sequence-specific primers. The PCR products were fluorescently labeled by primer extension with 6-arboxyfluorescein (6-FAM) 5'-labeled reporter sequence-specific primer (2 min at 95 C, 20 s at 68 C and 10 min at 72 C) and these products were digested with 5U of HpaI (New England Biolabs) for 2h at 37 C. The fragments were purified using Qiaquick PCR columns (Qiagen), analyzed on an ABI 3130xL genetic analyzer (Applied Biosystems) with peak positions identified by using a set of X-rhodamine (ROX)-labeled MapMarker1000 molecular weight standards (BioVentures). The raw capillary electrophoresis data was processed using Attagraph software (Attagene).

outcome, inactive:
O=C(Oc1ccccc1)c1cccc(C(=O)Oc2ccccc2)c1
CC(=O)OC1CC(C)OC(C)O1 (stereo not given)
CCC(C)N(C)C(=O)c1cc2ccccc2c(-c2ccccc2Cl)n1 (stereo not given)
CC(C)COC(=O)CCCCC(=O)OCC(C)C
C=CCc1ccc(OC)c(OC)c1
CC(N)=O
O=C1CCCCC1
CC(=O)CC(c1ccccc1)c1c(O)c2ccccc2oc1=O (stereo not given)
CSc1ccc(Oc2ccc(S(N)(=O)=O)cc2CN(C)C)cc1C
CC(COCC(C)OC(=O)c1ccccc1)OC(=O)c1ccccc1 (stereo not given)
C/C=C/C=C/C(=O)O
CCN(CC)CCOc1ccc(C(=C(Cl)c2ccccc2)c2ccccc2)cc1
O=C(NS(=O)(=O)/C=C/c1cccs1)c1ccc(F)cc1Br
CN(C)C(=O)NC1(c2ccccc2)CCN(CCC[C@]2(c3ccc(Cl)c(Cl)c3)CCCN(C(=O)c3ccccc3)C2)CC1
CC(C)OC(=O)C(C)(C)Oc1ccc(C(=O)c2ccc(Cl)cc2)cc1
Cn1cnc2c1c(=O)[nH]c(=O)n2C
CCCCCCCCCCCCCCCCO
CCCCC(CC)CO (stereo not given)
O=C1O[C@H]([C@H](O)CO)C(O)=C1O
CC(C)c1cccc(C(C)C)c1NC(=O)NS(=O)(=O)c1cc(C(C)(C)O)co1
S=c1[nH]c2ccccc2s1
COc1ccc(C(=O)Nc2nc3ccccc3c(NCc3ccccc3)c2C#N)cc1
c1ccc2occc2c1
CC(=O)[C@@]1(O)CC[C@H]2[C@@H]3CCC4=CC(=O)CC[C@]4(C)[C@H]3CC[C@@]21C
CO[C@@H]1COCC[C@@H]1N[C@@H]1CC[C@@](C(=O)N2CCc3ncc(C(F)(F)F)cc3C2)(C(C)C)C1
CCc1cc(C2=C(C(=O)O)N(c3ccccc3C(F)(F)F)S(=O)(=O)c3ccccc32)cc2c1OCO2
Cc1cn([C@H]2C=C[C@@H](CO)O2)c(=O)[nH]c1=O
CS(=O)(=O)c1ccc([C@@H](C[C@H]2CCC(=O)C2)C(=O)Nc2cnccn2)cc1Cl
O=C(O)c1cccnc1
CC(=O)O[C@]1(C(C)=O)CC[C@H]2[C@@H]3C=C(Cl)C4=CC(=O)[C@@H]5C[C@@H]5[C@]4(C)[C@H]3CC[C@@]21C
Oc1ccccc1O
Cc1cc(Cc2ccc(N)c(C)c2)ccc1N
CC1=C(C)S(=O)(=O)CCS1(=O)=O
NCCOCCOCCN
N[C@@H](Cc1c[nH]c2ccccc12)C(=O)O
CC(C)NCC(O)c1ccc(O)c(O)c1 (stereo not given)
CCCC(=O)O
Cc1cc(SC2=C(O)C[C@@](CCc3ccc(N)cc3)(C(C)C)OC2=O)c(C(C)(C)C)cc1CO
Nc1nc(=S)c2[nH]cnc2[nH]1
O=C(O)CN(CC(=O)O)CC(=O)O
